The text below walks through data of PubChem BioAssay (NCATS).

Inconclusive results are not listed. A number with no mark means an inactive call. Activity calls are given as the source filed them. The call rests on the fitted dose curve; in most records, active means well fitted inhibition curve with a large enough effect; inconclusive means small, poorly fitted or top-dose-only effect, or effect the other way; inactive means flat fitted curve, though single readings scatter.
Potency means the concentration at half of the fitted maximal effect.

ATP-dependent 6-phosphofructokinase (Trypanosoma brucei brucei), sequence (O15648 whole entry, looked up): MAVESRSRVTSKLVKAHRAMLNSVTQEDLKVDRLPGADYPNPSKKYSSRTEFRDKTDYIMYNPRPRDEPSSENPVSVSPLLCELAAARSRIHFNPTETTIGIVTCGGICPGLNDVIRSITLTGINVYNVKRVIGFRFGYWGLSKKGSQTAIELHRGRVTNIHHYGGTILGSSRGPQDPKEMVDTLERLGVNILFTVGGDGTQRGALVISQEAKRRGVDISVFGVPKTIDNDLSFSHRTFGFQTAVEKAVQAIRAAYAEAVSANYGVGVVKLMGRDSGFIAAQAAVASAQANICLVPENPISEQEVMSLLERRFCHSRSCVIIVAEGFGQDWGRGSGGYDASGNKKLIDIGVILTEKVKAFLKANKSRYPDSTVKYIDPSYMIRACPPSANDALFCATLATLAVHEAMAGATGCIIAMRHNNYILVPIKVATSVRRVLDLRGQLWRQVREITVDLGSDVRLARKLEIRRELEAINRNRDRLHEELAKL

The assay deals with ATP-dependent 6-phosphofructokinase (Trypanosoma brucei brucei) (UniProt O15648). Put plainly: qHTS Assay to Find Inhibitors of T. brucei phosphofructokinase: hit validation (AID 492961).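 On activity change, negative = inhibition: luminescence reports ADP formed as PFK phosphorylates fructose-6-phosphate with ATP.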 As to conditions: T. brucei PFK, ADP-Glo luminescence; series mostly up to 51.4 µM; activity change, negative = inhibition: at the top concentration. From the text:
NIH Molecular Libraries Probe Production Network [MLPCN] NIH Chemical Genomics Center [NCGC] Grant: 1 R03 MH092153-01 PI Name: Malcolm Walkinshaw, University of Edinburgh NCGC Assay Overview: Various species of the protozoan family Trypanosomatidae are responsible for a range of serious human diseases in tropical and subtropical areas of the world. […] Many of the disorders caused by trypanosomatids are fatal if left untreated, but most currently used drugs are inefficient and toxic. […] Oxidative metabolism involving the mitochondrial tricarboxylic acid cycle and oxidative phosphorylation are repressed in these parasites, and recent RNA interference (RNAi) experiments have shown that even partial depletion of certain individual glycolytic enzymes can lead to the death of cultured parasites. One such glycolytic enzyme, phosphofructokinase (PFK), catalyzes the formation of fructose-1,6-bisphosphate (F1,6BP) and ADP from fructose-6-phosphate (F6P) and ATP, and in many metabolic circumstances makes an important contribution to the control of flux through the glycolytic pathway. As a specific glycolytic target, PFK is particularly attractive as it catalyzes the first irreversible step in glycolysis, and structural and kinetic studies have shown very substantial and essential differences from corresponding host enzymes, allowing for the discovery of parasite-selective inhibitors. The goal of this screen is to find small-molecule inhibitors of T. brucei PFK using a biochemical assay that measures PFK activity as a function of ADP production. A luminescence-based assay for T. brucei PFK activity has been developed which uses luciferase to detect production of ADP. Traditional luciferase-based nucleotide detection reagents rely on ATP production as a direct substrate for the luciferase reaction; however, PFK catalyzes the transfer of a phosphate from ATP to F6P, resulting in the net depletion of ATP. To directly measure the ADP product of the PFK reaction, we used the ADP-Glo detection kit (Promega), which utilizes two separate reactions to 1) deplete all remaining uncatalyzed ATP and 2) convert all remaining ADP to ATP, which is then detected through a traditional luciferase-coupled reaction. Compounds were screened as a concentration-titration series that ranged from 57 uM to 0.7 nM.
NCGC Assay Protocol Summary: Substrate buffer was dispensed into white, solid 1536-well plates at 3uL/well in 0.1M triethanolamine (TEA) buffer, pH 8.0, containing final concentrations of 5 mM MgCl2, 0.01% Tween20, 0.5 mM fructose-6-phosphate (F6P) and 0.1mM ATP. Then, 23 nL of compounds or DMSO were delivered to each well using a pin tool. One uL T. brucei PFK (0.1M TEA, 0.01% Tween20, 0.1% bovine serum albumin (BSA) and 1.25nM PFK, final concentrations) was then dispensed, and plates were incubated at room temperature for 45 min. The luminescent detection reagent, ADP-Glo (Promega), was then added in two steps: the first reagent, ADP-Glo (which converts remaining uncatalyzed ATP), was added at 2.5uL/well and incubated for ten minutes at room temperature, and the second component, Kinase Detection reagent (which converts ADP to ATP as a substrate for luciferase-based luminescence), was added immediately after at 5uL/well, followed by one final ten minute room temperature incubation. The plates were measured on a ViewLux plate reader for luminescent signal using a clear filter with a one second exposure. The %Activity was determined from the corrected luminescence values. As no specific T. brucei PFK inhibitors have been identified in the literature, 1x (1.25nM) and 0x PFK enzyme controls (untreated) were included to normalize %Activity of identified inhibitors; 0x enzyme values corresponded to 100%Activity (full inhibition), while 1x PFK enzyme values were used to normalize 0%Activity (no inhibition). Concentration-response curves were fitted to the signals arising from the resulting luminescence. […]
For `NC(=O)N1c2ccccc2CC(=O)c2ccccc21`, the “activity change, negative = inhibition” value is 12.9%. Same read-out and setting: as for `CCC(C)(C)c1ccc(CC(C)CN2C[C@@H](C)O[C@@H](C)C2)cc1` (stereo not given in full), the figure is 10%. The same measure, in the same setting: the figure for `CNNCc1ccc(C(=O)NC(C)C)cc1` is 0%. On the same count and under the same terms, as for `CCCc1cc(C(N)=S)ccn1`, the figure is -6.61%. Take `CC(C)(C#N)c1cc(Cn2cncn2)cc(C(C)(C)C#N)c1`: the “activity change, negative = inhibition” value is -2.69%. On to `CC(C)OC(=O)C(C(=O)OC(C)C)=C1SC=CS1`, for which the “activity change, negative = inhibition” value was -4.53%. Same read-out and setting: as for `NC(=O)c1cccnc1`, the figure is -3.92%.

For the compound `CC(=O)Oc1ccccc1C(=O)Nc1ncc([N+](=O)[O-])s1`, the “activity change, negative = inhibition” value was -18.6%. The same measure, in the same setting: as for `C1CCC(C(CC2CCCCN2)C2CCCCC2)CC1` (stereo not given), the figure is 11.5%. Turning to `Cc1cccc(N(C)C(=S)Oc2ccc3ccccc3c2)c1`, the “activity change, negative = inhibition” value was 2.69% [at 24.3 µM]. On the same count and under the same terms, the figure for `CCOc1cc(N)c(Cl)cc1C(=O)NCC1CN(Cc2ccc(F)cc2)CCO1` (stereo not given) is -18.4%; for `Nc1ccc(S(=O)(=O)Nc2ccccn2)cc1` it is 1.76% [at 24.3 µM]; for `Nc1[nH]c(=O)ncc1F` it is -1.9% [at 24.3 µM]. The same measure, in the same setting: as for `CC(C)(Sc1cc(C(C)(C)C)c(O)c(C(C)(C)C)c1)Sc1cc(C(C)(C)C)c(O)c(C(C)(C)C)c1`, the figure is 12.4% [at 24.3 µM]. Turning to `Oc1c(Cl)cc(Cl)c2cccnc12`, the “activity change, negative = inhibition” value was 17.3%.

Regarding `CCn1cc(C(=O)O)c(=O)c2cc(F)c(N3CCN(C)CC3)cc21`, the “activity change, negative = inhibition” value was -6.49%. Same read-out and setting: the figure for `CNS(=O)(=O)Cc1ccc2[nH]cc(CCN(C)C)c2c1` is 11.6%. The same measure, in the same setting: as for `CN(C)CCc1c[nH]c2ccc(CS(=O)(=O)N3CCCC3)cc12`, the figure is -7.42%.

As to `O=C(O)c1cc(=O)[nH]c(=O)[nH]1`, the “activity change, negative = inhibition” value is -1.25%. On the same count and under the same terms, the figure for `CCOC(=O)c1ccc(C#Cc2ccc3c(c2)C(C)(C)CCS3)nc1` is -5.13%; for `COC(=O)Nc1nc2ccc(Sc3ccccc3)cc2[nH]1` it is 2.28% [at 24.3 µM]. For the compound `COc1ncnc(NS(=O)(=O)c2ccc(N)cc2)c1OC`, the “activity change, negative = inhibition” value was 0.471%.

Take `CCCc1nc(C)c2c(=O)[nH]c(-c3cc(S(=O)(=O)N4CCN(CC)CC4)ccc3OCC)nn12`: the “activity change, negative = inhibition” value is 1.67%. For `O=C(O)CCn1c2c(c3ccccc31)C[C@H](NS(=O)(=O)c1ccc(F)cc1)CC2`, the “activity change, negative = inhibition” value was 11.1%. Consider `CN(Cc1cc(Br)cc(Br)c1N)C1CCCCC1`, for which the “activity change, negative = inhibition” value was -4.64%.

Regarding `O=c1cc(O)c(Cl)c[nH]1`, the “activity change, negative = inhibition” value was 13.5%. For the compound `CCOCC(O)COc1ccc(NC(=O)CC[S+](C)C)cc1` (stereo not given), the “activity change, negative = inhibition” value was 2.71%.

On to `CCOC(=O)[C@H](CCc1ccccc1)N[C@H]1CS[C@H](c2cccs2)CN(CC(=O)O)C1=O`, for which the “activity change, negative = inhibition” value was 0.108%. Same read-out and setting: as for `NCCCC(O)(P(=O)(O)O)P(=O)(O)O`, the figure is -3.25%; as for `COc1cc(NCc2ccc3nc(N)nc(N)c3c2C)cc(OC)c1OC`, 6.46%; as for `CC(N)C12CC3CC(CC(C3)C1)C2` (stereo not given), -9.46%. On the same count and under the same terms, the figure for `CC[C@H](C)C(=O)O[C@H]1C[C@@H](C)C=C2C=C[C@H](C)[C@H](CC[C@@H]3C[C@@H](O)CC(=O)O3)[C@H]21` is 15.1%. On to `Cc1oc(=O)oc1CN1CCN(c2cc3c(cc2F)c(=O)c(C(=O)O)c2n3C(C)S2)CC1` (stereo not given), for which the “activity change, negative = inhibition” value was -6.28%.

As to `COc1cccc(N(C)C(=S)Oc2ccc3c(c2)CCCC3)n1`, the “activity change, negative = inhibition” value was -5%. Same read-out and setting: the figure for `CNCC[C@H](Oc1cccc2ccccc12)c1cccs1` is -2.57%. Turning to `CN(CCOc1ccc(CC2SC(=O)NC2=O)cc1)c1ccccn1` (stereo not given), the “activity change, negative = inhibition” value is -0.626%. As to `O=P(O)(O)C(O)(Cc1cccnc1)P(=O)(O)O`, the “activity change, negative = inhibition” value was -3.22%. For `COc1ccc(-c2ccc3cc(C(=O)O)ccc3c2)cc1C12CC3CC(CC(C3)C1)C2`, the Potency was 15.8 µM (active). Consider `N[C@@H](C(=O)N[C@@H]1C(=O)N2C(C(=O)O)=C(Cl)CS[C@H]12)c1ccccc1`, for which the “activity change, negative = inhibition” value is 19.3%. As for `CN1CCN(c2c(F)cc3c(=O)c(C(=O)O)cn4c3c2OCN4C)CC1`, the “activity change, negative = inhibition” value is 6.37%.
